Inhibition data for 15 molecules are collected here from PubChem BioAssay.

SMILES strings stand for the structures. The source made the active and inactive calls. Cut-off read from the data, not from the text of the source: active = inhibition above about 36%; inactive = the rest.

This test deals with transactivating tegument protein VP16 (Human herpesvirus 1). Kind of test: VP16 transactivation reporter inhibitors, counter-screen for SRC2 inhibitor project, cell-based, luminescence, single concentration (AID 652007). To be noted: cell-based VP16 transactivation luciferase reporter, at 8.9 µM, hits give high values. A general note: The purpose of a counterscreen is to sort out artefacts and off-target activity.
The inhibition is the change of the read-out against control, counted positive when it falls. For the molecule `Cc1ccc(C2CC(c3cccs3)=NN2C(=O)CCl)cc1` (stereo not given), the inhibition was 6.45% (inactive). `COc1cccc(NC(=O)c2cc(Cl)nnc2Cl)c1`: the inhibition was 23.6% (inactive). For the molecule `Cc1nnc(SCC2=C(C(=O)O)N3C(=O)C(NC(=O)Cn4nc(C)c(Cl)c4C)C3SC2)s1` (stereo not given), the inhibition is -2.47% (inactive).

In the case of `Cc1ccc(C(=O)NC(=S)Nc2ccc(-c3cc4ccccc4oc3=O)cc2)c(C)c1`, the inhibition is -3.58% (inactive).

`CCS(=O)(=O)c1ncc(Cl)c(C(=O)Nc2ccc(S(=O)(=O)N(C)c3ccccc3)cc2)n1`: the inhibition was 65.2% (active).

On to `CCn1c(Oc2ccccc2)nc2c1c(=O)n(C)c(=O)n2C`, for which the inhibition is 8.01% (inactive).

As to `COCCNC(=O)/C(C#N)=C/c1cc(C(C)C)c(OC)cc1C`, the inhibition was -4.35% (inactive). As for `O=C(c1ccc(S(=O)(=O)Cc2cc(F)ccc2F)c([N+](=O)[O-])c1)N1CCOCC1`, the inhibition was 5.57% (inactive).

As for `Cc1nc(SCCC(=O)O)c2cc(-c3ccccc3)sc2n1`, the inhibition was 48.6% (active).

In the case of `Clc1ccccc1/C=C/c1nc(-c2ccccn2)no1`, the inhibition is -11.4% (inactive). Regarding `COc1ccc(/C=C2\SC(=S)N(CCCC(=O)NNC(=O)c3ccccc3O)C2=O)cc1`, the inhibition was 89.9% (active). On to `Cc1ccoc1C(=O)Nc1ccc(CC(=O)O)cc1`, for which the inhibition was 41.7% (active). In the case of `Cc1ccc(-n2c(C)c([N+](=O)[O-])c3ccc(O)cc32)cc1` it was 2.28% (inactive); in that of `O=C(CCl)Nc1cccc(S(=O)(=O)NC2=NCCC2)c1`, 76.2% (active). For the molecule `Cc1cc(Cl)c(S(=O)(=O)N2CCN(c3ccccn3)CC2)cc1OCC(=O)NC1CCCCC1`, the inhibition is 10.5% (inactive).
